Measured values: PubChem BioAssay (NCI)
This is part of a sample that, as a whole, favours compounds with a hit. Of some 83,000 tested, about 20% had one in any assay.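 Percent growth is the endpoint: 0 to 100 indicates growth inhibition (40 means 60% inhibition), 0 means no net growth, and negative values indicate cell death.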 Active and inactive are the calls of the source. The calls were made as follows: active = growth percent below 10; inactive = the rest.

System: HL-60(TB) leukemia
Experiment: NCI-60 one-dose screen, 48 h (100 = growth as untreated, 0 = no growth, -100 = all killed)
Conditions: 10 µM unless noted

Row | SMILES | growth
1 | Cc1cn(-c2cccc(NC(=O)c3ccc(C)c(Nc4nccc(-c5cccnc5)n4)c3)c2)cn1 | 10.4% (inactive)
2 | O=C1/C(=C/c2ccccn2)SC(=S)N1N1CCOCC1 | 97.2% (inactive)
3 | O=C(/C=C/C12c3ccccc3C(c3ccccc31)C1C(=O)NC(=O)C12)c1ccco1 (stereo not given) | 8.34% (active)
4 | O=C(c1ccc2ncc(-c3nc(NC4CC4)ncc3F)n2c1)N1CCOCC1 | -30.3% (active)
5 | COc1cc(C2C3CC4CCCC[C@H]4N3[C@@]3(C(=O)Nc4cc(Cl)ccc43)C2C(=O)c2nc3ccccc3[nH]2)cc(OC)c1OC (stereo not given in full) | 21.8% (inactive)
6 | COc1cccc(-c2nn(C)c3sc(C(=O)NCCN4CCN(c5ccccc5F)CC4)cc23)c1 | 8.08% (active)
7 | COc1ccc(/C=N/NC(=O)Cn2nnc3ccccc32)cc1 | 105% (inactive)
8 | CCOc1cc2c(Cl)ncnc2c(OCC)c1OCC | -16.4% (active)
9 | O=c1nc(NO)[nH]c(=O)n1Cc1ccccc1 | 105% (inactive)
10 | COc1ccc2nc3ccccc3c(NCCNCC(C)O)c2c1 (stereo not given) | 14.2% (inactive)
11 | COC(=O)[C@H](Cc1cn(C)cn1)NC(=O)[C@H](Cc1c[nH]c2ccccc12)NC(=O)Nc1cc(C(F)(F)F)cc(C(F)(F)F)c1 | -54.5% [100 µM] (active)
12 | C#CCOc1cccc(Nc2ncnc3cc(NC(=O)CCl)ccc23)c1 | -62.2% (active)
13 | O=C(Nc1cccc(C(F)(F)F)c1)Nc1ccc(OCc2nnc(-c3ccc(Cl)cc3)o2)c(F)c1 | 92.5% (inactive)
14 | Cc1nc(Nc2ccc(NC(=S)Nc3ccccc3)cc2)nc2nc(Nc3cccc(Cl)c3)[nH]c(=O)c12 | 57.1% (inactive)
15 | c1ccc(CCc2ccccc2-c2cc(-c3ccccc3)on2)cc1 | 76.2% (inactive)
16 | CC[C@H]1CCC/C=C/[C@@H]2C[C@H](O)C[C@H]2[C@H](O)/C=C/C(=O)O1 | -0.414% (active)
17 | CC(=O)c1nc2ccccc2n1CC(=O)c1cccc(Cl)c1 | -28.9% (active)
18 | Nc1c2c(c(O)c3c1=C(CO)C=N3)=NCCS2 | -33.7% (active)
19 | COc1ccc(-c2nc3ccc(Cc4ccc5nc(-c6ccc(OC)cc6)[nH]c5c4)cc3[nH]2)cc1 | 9.66% (active)
20 | CCN(CC)CCCCCNc1cc(OC(=O)c2ccccc2)cc2cccnc12 | 79.8% (inactive)

Row | SMILES | growth
21 | S=c1[nH]ccn1-c1c(Cl)cccc1Cl | 93.5% (inactive)
22 | O=C(C(=O)c1cc(Br)ccc1O)c1cc(Br)ccc1O | 27.4% (inactive)
23 | C=C/C(C)=C/C[C@]1(C)[C@H](C)[C@@H](OC(=O)CCC)[C@H](O)[C@@]23C(=C[C@H](OC)C[C@@H]12)[C@@H](OC(=O)CCC)O[C@H]3OC(C)=O | -43.9% (active)
24 | O=C1/C=C/[C@@H](O)[C@@H]2C[C@@H](O)C[C@H]2/C=C/CCC[C@H](CCc2ccc3ncccc3c2)O1 | -52.3% (active)
25 | CCCCCCCCCCCCC1C/C=C\CCCC(=O)O1 (stereo not given) | 88.4% (inactive)
26 | Cc1cc(O)ccc1Sc1ccccc1[N+](=O)[O-] | 115% (inactive)
27 | CN(C)C(=S)N=Nc1c(O)[nH]c2ccccc12 | -40.3% (active)
28 | NS(=O)(=O)c1ccc(CCN2C(=O)c3cc(Cl)c(Cl)cc3C2=O)cc1 | 86.5% (inactive)
29 | Cc1ccc2nc(-c3ccc(C(=O)N/N=C/c4ccc([N+](=O)[O-])cc4)cc3)[nH]c2c1 | 103% (inactive)
30 | COc1cc2c(=O)n(C3CCCCCC3)c3c4cc[nH]c4ncc3c2cc1OC | 74.1% (inactive)
31 | O=C(O)c1ccc(NC(=O)c2ccc(Nc3ccnc(C(F)(F)F)c3)cc2)cc1 | 97.4% (inactive)
32 | C/C(=N\NC(=O)CSc1nc2ccccc2c(=O)n1CCc1ccc(S(N)(=O)=O)cc1)c1ccccn1 | 33.8% (inactive)
33 | O=C(/C=C/c1c(Cl)nc2sccn12)c1ccc(F)c(F)c1 | 78.3% (inactive)
34 | CN(C)CC(=O)c1ccc2cc(Br)c3ccccc3c2c1 | 53.4% (inactive)
35 | COc1ccc(-c2nnc(-c3ccc4c(c3)nc(-c3ccccc3)n4C3CCCCC3)o2)cc1 | 17.2% (inactive)
36 | OCCN1CCCCCCC1 | 102% (inactive)
37 | O=[N+]([O-])c1ccc(-c2nc(Cl)c3c(n2)CCCC3)o1 | 93.8% (inactive)
38 | COC(=O)[C@]12CCC(C)(C)C[C@H]1[C@H]1C(=O)C[C@@H]3[C@@]4(C)c5c([nH]c6ccccc6c5=O)C(C)(C)[C@@H]4CC[C@@]3(C)[C@]1(C)CC2 | 21.8% (inactive)
39 | CCC(=C(c1ccc(OCCN(CC)CC)cc1)c1ccc(OCCN(CC)CC)cc1)c1ccc(Cl)cc1 | -51.6% (active)
40 | COc1ccc(-n2c(N)c(-c3nc4ccccc4[nH]3)cc(C#N)c2=O)cc1 | 99% (inactive)
